Hits are enriched below; roughly 2.4% of the tested compounds scored in any of these assays.
D2 ag-1: human D2 receptor agonism in beta-arrestin assay | DiscoveRx PathHunter D2 beta-arrestin, luminescence, 90 min; 100% = 57 uM dopamine signal | activation, % (concentration not given with the values) | 360,000 tested, 0.084% active; in the data active means activation above about 40%; inconclusive means between about 15% and that limit
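DiscoveRx PathHunter D2 beta-arrestin cells (2,100/well) attached overnight, then compound-stimulated 90 min at 37 C in HBSS/10 mM HEPES/0.1% Tween-20 buffer; beta-galactosidase complementation read by luminescence after 1 h at ambient temperature. Dopamine 57 uM final (EC100) as control.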
D2 ag-2: agonists of human D2 dopamine receptor | activation, % at 2 µM | HEK293 T-REx D2 cells, calcium flux agonist mode | P14416 | 340,000 tested, 0.53% active;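 active means activation over 3 SD above normal in the single-dose calcium agonist read, cut at about 30% in these data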
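Tetracycline-induced HEK293 T-REx cells with force-coupled D2 receptor, plated overnight at 30 C, loaded with no-wash calcium dye. After a 10 s baseline, compound was pin-added and calcium flux read kinetically for 180 s; calcium rises flagged agonists.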
D2 PAM-1: potentiates the human D2 dopamine receptor allosterically; P14416; DiscoveRx D2 beta-arrestin cells, luminescence, 90 min; 100% = 57 uM dopamine signal; potentiation, % (test concentration not listed); 360,000 tested, 0.23% active; in the data active means potentiation above about 50%; inconclusive means mostly about 30% to 49%
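PathHunter beta-arrestin assay in DiscoveRx D2 cells. Compounds were added with an EC20 of dopamine (50 nM final) for 90 min at 37 deg C. Luminescence was read 1 h after detection reagent, with 57 uM dopamine as the EC100 control.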
D2 antag: D2 dopamine receptor (human) antagonism | P14416 | HEK293 TREx D2 cells, calcium flux, dopamine EC80 | inhibition, % at 10 µM | 340,000 tested, 2% active; in the data active means inhibition above about 30%; inactive means below that, where a call was filed
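Cells plated overnight at 30 C with tetracycline; no-wash calcium dye, 30–90 min RT; 10 s baseline; compound pinned; 180 s read; EC80 dopamine added; another 180 s read.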
D2 PAM-2: positively modulates the human D2 dopamine receptor allosterically; HEK293 T-REx D2, calcium flux, EC20 dopamine potentiation; AID 485347; 340,000 tested, 0.34% active; potentiation, % at 10 µM;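 active means potentiation over 3 SD above the plate norm, cut at about 30% in these data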
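Potentiation of an EC20 dopamine calcium response is measured in a force-coupled, tetracycline-inducible Hek293 Trex D2 line. Compound-only kinetic reads over 180 s flag agonists before dopamine addition.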
D3 arrestin ag: activates human D3 dopamine receptor beta-arrestin recruitment; shares compounds with D2 ag-2; Potency, µM (highest dose often 76.9 µM), actives largely listed as activators; DiscoveRx D3 beta-arrestin cells, luminescence, 90 min; 2,300 tested, 4% active; further: nearly all actives have a fitted effect of over 70% in size
Target sequence (P35462 whole entry, looked up): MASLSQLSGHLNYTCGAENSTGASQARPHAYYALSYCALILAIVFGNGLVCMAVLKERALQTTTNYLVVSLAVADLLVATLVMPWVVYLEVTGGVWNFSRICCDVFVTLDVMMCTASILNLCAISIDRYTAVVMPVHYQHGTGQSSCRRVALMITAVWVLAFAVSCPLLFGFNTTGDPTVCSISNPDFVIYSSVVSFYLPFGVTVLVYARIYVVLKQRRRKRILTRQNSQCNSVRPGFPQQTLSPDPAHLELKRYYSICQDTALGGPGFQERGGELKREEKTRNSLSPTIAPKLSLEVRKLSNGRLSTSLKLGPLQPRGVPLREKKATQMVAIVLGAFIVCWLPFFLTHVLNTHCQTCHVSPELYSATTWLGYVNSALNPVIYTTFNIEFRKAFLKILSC
D2 ag-3: counter-screen for D3 agonists: human D2 dopamine receptor agonism | DiscoveRx PathHunter D2 beta-arrestin, luminescence, 90 min; response scale: percent relative to full dopamine signal | 2,300 tested, 5.9% active | Potency, µM (highest dose often 76.9 µM), hits mostly activators | shares compounds with D2 ag-2; further: nearly all actives have a fitted effect of over 70% in size
Large screens that a line does not name were inactive (follow-up assays come after a bar, where shown). Unless noted, the call rests on the fitted dose curve; in most records, active means well fitted activation curve with a large enough effect; inconclusive means small, poorly fitted or top-dose-only effect; inactive means flat fitted curve, though single readings scatter.

CC(=O)c1ccc(N2CCN(C(=O)C3CCCN(S(=O)(=O)c4cnc[nH]4)C3)CC2)cc1 (stereo not given)	D2 antag 32 | D3 arrestin ag inactive | D2 ag-3 inactive
Nc1nc(CN2CCN(c3ccccc3)CC2)nc(Nc2ccc(Cl)cc2)n1	D2 ag-1 43, D2 ag-2 64, D2 PAM-1 inconclusive, D2 antag 77 | D3 arrestin ag inconclusive | D2 ag-3 18µM
C/C(Cn1cnc([N+](=O)[O-])n1)=N\NC(=O)c1ccc(O)cc1O	none | D3 arrestin ag inconclusive | D2 ag-3 inactive
CCOC(=O)C1(CCOC)CCN(Cc2cccc(OCc3ccccc3)c2)CC1	D2 ag-2 63.4, D2 antag 36.9 | D3 arrestin ag inactive | D2 ag-3 inactive
Cn1ccc(C(=O)Nc2ccc3c(c2)OCCO3)n1	none | D3 arrestin ag inactive | D2 ag-3 inactive
CCN(CC)CCCC(C)Nc1c2ccc(Cl)cc2nc2ccc(OC)cc12 (stereo not given)	none (no result: D2 ag-1, D2 PAM-1)
Oc1c(C(c2ccc(Cl)cc2Cl)N2CCN(c3ccccc3)CC2)sc2nc(-c3ccco3)nn12 (stereo not given)	none (no result: D2 ag-1, D2 PAM-1, D2 antag)
CCCN1C(=O)C2(c3ccccc31)c1c(oc3ccc(C)cc3c1=O)C(=O)N2CCOC (stereo not given)	none (no result: D2 ag-1, D2 PAM-1, D2 antag)
CCC(C)N(NC(C)=O)c1nc(Cl)nc(NC(C)(C)C)n1 (stereo not given)	D2 ag-2 80 | D3 arrestin ag inactive | D2 ag-3 inactive
O=C(c1oc(=O)c2ccccc2c1-c1ccccc1)N1CCC(O)CC1	none | D3 arrestin ag inactive | D2 ag-3 inactive
CC(C)n1cc(C(=O)N2CCCC(N3CCN(c4cccc(Cl)c4)CC3)C2)cn1 (stereo not given)	D2 ag-2 52 | D3 arrestin ag inactive | D2 ag-3 inactive
Cc1cccc(NC(=O)c2nc[nH]c2C(=O)N[C@@H](C)c2ccccc2)c1	none | D3 arrestin ag inactive | D2 ag-3 inactive
Cc1cccc(Cn2ncc(Cl)c(Cl)c2=O)c1	none
O=C(Cc1ccccc1)NNC(=S)Nc1ccc(Cl)cc1	D2 ag-2 44.3 | D3 arrestin ag inactive | D2 ag-3 inactive
COc1ccc(O)c(-c2nc(N)nc(N)n2)c1	none | D3 arrestin ag inactive | D2 ag-3 inactive
CCOC(=O)C1CCN(Cc2cccc(OCc3ccccc3)c2)CC1	D2 ag-1 48.4, D2 ag-2 73.9, D2 antag 86.2 | D3 arrestin ag inactive | D2 ag-3 inconclusive
Cc1oc(-c2ccccc2Cl)nc1CS(=O)CC(=O)N1CCN(c2ccccc2)CC1 (stereo not given)	D2 ag-2 43 | D3 arrestin ag inactive | D2 ag-3 inactive
Cc1c(C(=O)O)sc2nc(/C=C/c3cccc(F)c3)[nH]c(=O)c12	none
COCCn1c(SCC(=O)NCc2ccc3c(c2)OCO3)nnc1C(C)C	none
O=C(NCCCN1CCN(c2ccccc2F)CC1)Nc1ccccc1[N+](=O)[O-]	D2 ag-1 inconclusive, D2 ag-2 73, D2 antag 99 | D3 arrestin ag inactive | D2 ag-3 inconclusive
FCCCOc1ccc(CN2CCN(c3ccccc3F)CC2)cc1	none (no result: D2 ag-2, D2 antag) | D3 arrestin ag inconclusive | D2 ag-3 inconclusive
CC(=O)OCC1=C[C@@H]2OC(=O)C3=CO[C@@H](O[C@@H]4O[C@H](CO)[C@@H](O)[C@H](O)[C@H]4O)[C@H]1[C@@H]32	none | D3 arrestin ag inactive | D2 ag-3 inactive
COc1ccccc1C(=O)Nc1ccnn1C1CCN(CCCc2ccccc2)CC1	D2 antag 32.8 | D3 arrestin ag inactive | D2 ag-3 inactive
Cc1ccc(C(C)C)cc1S(=O)(=O)NCc1ccccn1	none (no result: D2 ag-2, D2 antag) | D3 arrestin ag inactive | D2 ag-3 inactive
O=S(=O)(c1ccccc1)c1cc(O)ccc1O	D2 ag-1 inconclusive
CN1C(=O)/C(=C/c2ccccc2Cl)Sc2ccc(C(=O)NCc3cccnc3)cc21	none
CC(OC(=O)CNC(=O)c1ccc(Br)cc1)C(=O)NC1CCCCC1C (stereo not given)	none | D3 arrestin ag inactive | D2 ag-3 inactive
CC(OC(=O)Cc1c(F)cccc1Cl)C(=O)NC1CCCCC1C (stereo not given)	none | D3 arrestin ag inactive | D2 ag-3 inactive
COc1cccc(NC(=O)N(CCC(C)C)C2CCN(C(C)C)CC2)c1	none (no result: D2 ag-1, D2 PAM-1, D2 antag, D2 PAM-2)
COC(=O)c1[nH]c2cc(C)ccc2c1NC(=O)CN1CCOCC1	none
Cc1ccc(S(=O)(=O)N(C)C)cc1NC(=O)C1CCN(C(=O)Nc2ccccc2)CC1	D2 antag 73 | D3 arrestin ag inactive | D2 ag-3 inactive
Cc1ccc(S(=O)(=O)N2CCOCC2)cc1NC(=O)COC(=O)COc1ccc(C#N)cc1	none (no result: D2 ag-2, D2 antag, D2 PAM-2)
O=C(c1ccccc1)N1N=C(C(F)(F)F)CC1(O)c1ccc(F)cc1 (stereo not given)	none | D3 arrestin ag inactive | D2 ag-3 inactive
CCOc1ccccc1N1CCN(Cc2ccc(Br)s2)CC1	none (no result: D2 ag-2, D2 antag) | D3 arrestin ag inactive | D2 ag-3 inactive
Cn1cc[nH]c1=S	none | D3 arrestin ag inactive | D2 ag-3 inactive
CCN(CC(=O)Nc1c(F)cccc1F)C(=O)Cc1ccc(S(=O)(=O)N2CCOCC2)s1	none
N#C/C(=C\c1cc(Br)c(O)c(Br)c1)c1nc2ccccc2c(=O)[nH]1	none (no result: D2 ag-1, D2 ag-2, D2 PAM-1, D2 antag)
COc1cc2c(cc1OC)CN(CC(=O)Nc1ccc(C)c(C)c1)CC2	none (no result: D2 ag-2, D2 antag, D2 PAM-2)
CCc1nc2ccc(C(=O)NCCCN3CCN(c4ccccc4F)CC3)cc2nc1CC	D2 antag 88 | D3 arrestin ag inactive | D2 ag-3 inactive
CC(C)CCNC(=O)COc1ccc2c(c1)C(=O)CC(C)(C)O2	none
Cc1ccc(-c2nc(CN3CCCCC3CCN3CCCC3=O)c(C)o2)o1 (stereo not given)	none (no result: D2 ag-2, D2 antag, D2 PAM-2)
COc1ccc(Nc2sc(C(=O)c3ccc(Cl)cc3)c(N)c2C(=O)Nc2ccccc2OC)cc1	none | D3 arrestin ag inactive | D2 ag-3 inactive
CCOC(=O)C1(Cc2cccc(OC)c2)CCN(Cc2cnc(SC)nc2)CC1	D2 ag-2 59.0, D2 antag 92.7 | D3 arrestin ag inactive | D2 ag-3 inconclusive
C=CCNc1nc(Cl)nc(Nc2ccc(OC)cc2OC)n1	none
CCCCOc1ccc(C(=O)Nc2ccc3c(c2)CCCN3C(=O)c2cccs2)cc1	none (no result: D2 ag-1, D2 PAM-1, D2 antag)
Cc1ccc(NC(=O)C2CCCN(c3ncccn3)C2)cc1F (stereo not given)	none
CCN1CCN(c2ncnc3scc(-c4ccc(C)cc4)c23)CC1	D2 ag-1 110, D2 ag-2 70, D2 PAM-1 inconclusive, D2 antag 68 | D3 arrestin ag inactive | D2 ag-3 2.8µM
O=C(CCNC(=O)c1ccccc1)NCCCc1ccccc1	none (no result: D2 ag-2, D2 antag, D2 PAM-2)

Bioassay records deposited in PubChem BioAssay by National Center for Advancing Translational Sciences (NCATS).
